# PubChem BioAssay AID602261 (Sanford-Burnham Center for Chemical Genomics, 2012)
# The campaign covered roughly 360,000 compounds. About 2,400 (0.67%) were called active. This excerpt belongs to a sample that is enriched for actives. A number with no mark means an inactive call.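 How the source made its calls: active means compounds whose normalised, plate-corrected inhibition of enzyme fluorescence in the single-dose primary screen is 50% or more; inactive means the rest.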
# Molecular target: Fatty acid synthase (Homo sapiens) (UniProt P49327)
# Experiment: FAS thioesterase domain inhibitors, primary screen, biochemical, fluorescence intensity, uHTS (AID 602261);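 further: 0% = DMSO with enzyme and 100% = substrate without enzyme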
# Conditions: recombinant FAS-TE, OMFH fluorogenic substrate, fluorescence endpoint; at 15 µM; active compounds read high
# Chain of Fatty acid synthase (Homo sapiens) (P49327 whole entry, looked up, the tested form may be a part): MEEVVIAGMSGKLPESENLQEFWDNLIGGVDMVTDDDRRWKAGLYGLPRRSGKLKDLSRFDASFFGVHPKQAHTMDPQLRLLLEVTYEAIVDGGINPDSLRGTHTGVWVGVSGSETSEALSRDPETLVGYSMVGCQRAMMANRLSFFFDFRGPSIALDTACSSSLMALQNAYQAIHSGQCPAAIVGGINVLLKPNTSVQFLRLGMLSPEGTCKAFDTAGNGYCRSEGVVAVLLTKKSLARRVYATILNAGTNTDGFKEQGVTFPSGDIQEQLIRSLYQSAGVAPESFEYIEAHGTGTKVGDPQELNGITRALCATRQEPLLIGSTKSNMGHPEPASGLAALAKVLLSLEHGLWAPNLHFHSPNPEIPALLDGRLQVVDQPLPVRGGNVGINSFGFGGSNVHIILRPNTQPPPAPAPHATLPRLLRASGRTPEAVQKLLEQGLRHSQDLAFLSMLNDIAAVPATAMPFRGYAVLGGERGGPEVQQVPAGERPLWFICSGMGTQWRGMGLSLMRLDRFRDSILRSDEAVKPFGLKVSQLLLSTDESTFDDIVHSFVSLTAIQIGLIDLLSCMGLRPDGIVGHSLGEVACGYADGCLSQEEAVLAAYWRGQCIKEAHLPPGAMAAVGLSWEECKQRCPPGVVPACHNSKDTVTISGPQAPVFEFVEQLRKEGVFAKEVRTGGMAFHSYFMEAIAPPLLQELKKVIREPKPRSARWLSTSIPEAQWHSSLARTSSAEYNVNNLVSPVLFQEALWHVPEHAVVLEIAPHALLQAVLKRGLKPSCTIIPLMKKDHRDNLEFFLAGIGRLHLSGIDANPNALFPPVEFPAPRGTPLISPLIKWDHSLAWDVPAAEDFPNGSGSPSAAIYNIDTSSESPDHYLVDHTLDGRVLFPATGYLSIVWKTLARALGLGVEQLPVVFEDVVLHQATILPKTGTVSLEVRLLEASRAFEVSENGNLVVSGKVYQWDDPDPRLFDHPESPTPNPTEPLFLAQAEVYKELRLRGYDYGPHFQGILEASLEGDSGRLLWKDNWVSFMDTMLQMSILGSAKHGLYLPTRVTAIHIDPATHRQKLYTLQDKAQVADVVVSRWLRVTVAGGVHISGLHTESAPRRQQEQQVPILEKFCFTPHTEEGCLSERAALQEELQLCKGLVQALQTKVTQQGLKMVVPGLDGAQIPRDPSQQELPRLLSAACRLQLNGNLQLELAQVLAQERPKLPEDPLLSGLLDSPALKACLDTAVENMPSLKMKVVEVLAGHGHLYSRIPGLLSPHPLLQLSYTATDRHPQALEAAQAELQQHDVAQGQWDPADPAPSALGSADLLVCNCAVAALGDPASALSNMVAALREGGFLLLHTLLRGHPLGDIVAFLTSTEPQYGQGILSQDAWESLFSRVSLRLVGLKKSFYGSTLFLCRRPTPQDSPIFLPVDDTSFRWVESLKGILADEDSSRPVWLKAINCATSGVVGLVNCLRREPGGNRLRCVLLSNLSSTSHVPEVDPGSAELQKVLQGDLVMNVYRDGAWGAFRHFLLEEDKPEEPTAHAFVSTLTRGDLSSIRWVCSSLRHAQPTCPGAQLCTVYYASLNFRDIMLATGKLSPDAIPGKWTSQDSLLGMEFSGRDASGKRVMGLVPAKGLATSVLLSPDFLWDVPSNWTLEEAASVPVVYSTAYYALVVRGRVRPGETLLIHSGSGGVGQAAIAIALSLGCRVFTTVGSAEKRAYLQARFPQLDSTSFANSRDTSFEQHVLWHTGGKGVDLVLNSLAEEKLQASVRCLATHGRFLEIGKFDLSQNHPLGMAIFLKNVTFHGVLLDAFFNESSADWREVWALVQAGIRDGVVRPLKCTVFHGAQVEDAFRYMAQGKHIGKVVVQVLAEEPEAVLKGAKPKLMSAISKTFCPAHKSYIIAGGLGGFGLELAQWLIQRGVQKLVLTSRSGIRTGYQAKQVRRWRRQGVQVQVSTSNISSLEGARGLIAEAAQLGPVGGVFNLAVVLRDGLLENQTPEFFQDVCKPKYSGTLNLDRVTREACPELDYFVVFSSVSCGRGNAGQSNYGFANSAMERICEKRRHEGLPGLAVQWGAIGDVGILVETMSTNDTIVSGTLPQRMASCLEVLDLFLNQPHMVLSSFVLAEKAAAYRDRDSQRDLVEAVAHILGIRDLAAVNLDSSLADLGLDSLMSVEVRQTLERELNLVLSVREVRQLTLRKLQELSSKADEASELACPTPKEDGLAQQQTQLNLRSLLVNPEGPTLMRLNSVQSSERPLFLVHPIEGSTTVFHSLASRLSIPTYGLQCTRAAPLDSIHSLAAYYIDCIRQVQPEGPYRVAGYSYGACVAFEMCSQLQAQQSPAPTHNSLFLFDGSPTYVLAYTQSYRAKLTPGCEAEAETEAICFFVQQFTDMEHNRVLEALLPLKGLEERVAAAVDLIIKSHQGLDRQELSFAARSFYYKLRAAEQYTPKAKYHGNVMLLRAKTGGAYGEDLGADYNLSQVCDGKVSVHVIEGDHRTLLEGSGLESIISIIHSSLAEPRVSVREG
row,SMILES,inhibition
1,COc1ccc(C2CC(=O)n3c(nc4ccccc43)S2)cc1OC (stereo not given),-161%
2,COc1ccc(-c2csc3ncnc(Oc4ccc5c(C)cc(=O)oc5c4)c23)cc1,-2.5%
3,O=C(NC(=S)NC1CCS(=O)(=O)C1)c1cccc([N+](=O)[O-])c1 (stereo not given),-3.5%
4,CCOC1=C2[C@H]([C@H]3C(=O)N(c4ccccc4)C(=O)[C@H]3C1)[C@@H](c1ccccc1)N(S(=O)(=O)c1ccc(C)cc1)[C@H]2c1ccccc1,69.2% (active)
5,CN(C(=O)c1ccc(NC(=O)Cc2cccc(NC(=O)C3CCN(C(=O)c4ccccc4)CC3)c2)cc1)C1CC1,-9.5%
6,COc1cccc(C2CC(c3ccccc3)=NN2S(=O)(=O)c2ccccc2)c1OC (stereo not given),20%
7,COc1ccc(CN2C(CC(=O)Nc3cccnc3)c3ccc(C(F)(F)F)cc3S2(=O)=O)cc1 (stereo not given),14.3%
8,COC(=O)CCC(=O)N1CCCC(CO)(Cc2ccccc2)C1 (stereo not given),-5.2%
9,CCOC(=O)c1cc(-c2ccc(F)cc2)n(CC(=O)NCc2ccccn2)c1C,-7.6%
10,CCCCOc1ccc(C(=O)N/C(=C/C=C/c2ccccc2)C(=O)N2CCOCC2)cc1,4.3%
11,Fc1ccc(-c2csc(-c3ccc(C4SCCS4)cc3)n2)cc1F,33%
12,Cc1ccc(S(=O)(=O)N2C[C@]3(O)C[C@@H]4C(=O)N(c5ccccc5)C(=O)[C@@H]4C[C@]3(OC(=O)NC3CC3)C2)cc1,5.3%
13,Cc1nc2ccccc2nc(=O)c1NNc1ccc([N+](=O)[O-])cc1,-7.2%
14,Cc1ccc(S(=O)(=O)/N=C(/NC(=S)Nc2c(C)n(C)n(-c3ccccc3)c2=O)c2ccccc2)cc1,-4.4%
15,CCCCCCCCCCCCN1[C@@H](CC(C)=O)c2cc(F)cc(F)c2S1(=O)=O,57.7% (active)
16,O=C(Cc1ccc(S(=O)(=O)N2CCOCC2)s1)NCCOc1ccccc1F,-0.5%
17,CCOC(=O)c1ccc(COC(=O)CCc2nc(-c3ccccc3)c(-c3ccccc3)o2)cc1,26.3%
18,COC(=O)CN(c1cccc(C(C)=O)c1)S(C)(=O)=O,-7%
19,O=C(CCl)Nc1ccc(Sc2ccc(NC(=O)CCl)cc2)cc1,2.8%
20,COCCCNCC(=O)Nc1sc(C)c(C)c1C(=O)OC,-3.7%
21,CN(C)CCNc1ccc(-c2n[nH]c(=O)c3ccccc23)cc1[N+](=O)[O-],-2.9%
22,CN(C)C(=O)CCc1ccc2c3c([nH]c2c1)[C@]1(CCC2CCCC2)[C@@H](C(=O)N2CCOCC2)C[C@H](CC(=O)NCc2ccco2)C(=O)N1CC3,21.1%
23,COCC(=O)N(C)C[C@H]1Oc2cc(Br)ccc2S(=O)(=O)N([C@H](C)CO)C[C@H]1C,-6%
24,Cc1cccc(C(=O)N2CCN(S(=O)(=O)N3CCCCC3)CC2)c1,-2.1%
25,COc1ccc(C(=O)NC(=S)N2CCCCC2c2cccnc2)cc1OC (stereo not given),-3.7%
26,CCOC(=O)N1CCN(Cc2nc3cc(NC(C)=O)ccc3n2C)CC1,-7%
27,Cc1cccc(Nc2nc3c(S(=O)(=O)c4ccccc4)nnn3c3ccccc23)c1C,-3.1%
28,Cc1occc1C(=O)N/N=C/c1ccc(-c2cccc([N+](=O)[O-])c2)o1,20.7%

row,SMILES,inhibition
1,COC(=O)[C@]1(CC(C)C)N[C@H](c2ccc(SC3CCCCC3)cc2)[C@@H]2C(=O)N(C)C(=O)[C@@H]21,22.5%
2,O=C(Nc1ccccc1)c1ccc2nsnc2c1,-6.4%
3,CCCOc1ccc(/C(O)=C2/C(=O)C(=O)N(CCN(C)C)C2c2ccc(OC)c(OC)c2)cc1 (stereo not given),-4.4%
4,O=C1CCC/C(=N\NC(=O)NC2CCCCC2)C1,-1%
5,COc1ccc(-c2csc3nc(-c4ccccc4F)oc(=O)c23)cc1OC,65.3% (active)
6,COc1ccc(NS(=O)(=O)c2cc(NC(=O)c3ccc(S(=O)(=O)N(C)C)cc3)ccc2N2CCOCC2)cc1,88.6% (active)
7,O=C(CNC(=O)OCc1ccccc1)NC1CCCCNC1=O (stereo not given),-2.6%
8,Cc1ccc(S(=O)(=O)N(CC(O)CN2CCCCC2)c2cccc([N+](=O)[O-])c2)cc1 (stereo not given),2.6%
9,COc1ccc([C@@H]2[C@@H]3C(=O)N(C(C)(C)C)C(=O)[C@@H]3[C@]3(Cc4ccccc4)C(=O)N(c4cccc(Br)c4)C(=O)N23)cc1,89.7% (active)
10,COc1ccc(OC)c(S(=O)(=O)N2CCCC(C(=O)N3CCC(C(N)=O)CC3)C2)c1 (stereo not given),-9.7%
11,CCCn1c(SCC(=O)Nc2ccc(C)c(S(=O)(=O)N3CCOCC3)c2)n[nH]c1=O,-3.3%
12,CC(C)Oc1ccc(CCc2n[nH]c(=S)n2Cc2ccccc2)cc1,19.3%
13,CCOC(=O)N1CCN(S(=O)(=O)N2CCCC(C(=O)NCCCN3CCC(C)CC3)C2)CC1 (stereo not given),-9%
14,O=C(OC1CCOC1=O)c1ccc(-c2nc3ccccc3s2)s1 (stereo not given),51.7% (active)
15,Cc1cccc(N=C2SC(C)CN2C(=O)CN2C(=O)NC3(CCCC3)C2=O)c1 (stereo not given),3.9%
16,COc1ccc(-c2nc3cnccn3c2NC(C)(C)CC(C)(C)C)cc1O,55% (active)
17,COc1ccc(NC(=O)C2Cc3c(-c4ccc5c(c4)OCO5)ccnc3O2)cn1 (stereo not given),1.3%
18,O=C(Cc1ccc(Cl)c(Cl)c1)Nc1ccc(SC(F)F)cc1,66.1% (active)
19,C/C(=N\Nc1nc(N2CCOCC2)nc(N2CCOCC2)n1)c1ccc([N+](=O)[O-])cc1,57.8% (active)
20,CCCCCc1c(Cc2ccccc2)ncn1CCc1ccccc1OC,11%
21,C=CCSc1nsc(NC(=O)Nc2cccc(C(C)=O)c2)n1,3.9%
22,CCN(CCO)C(=S)Nc1cc(C(=O)OC)ccc1C(=O)OC,-10.4%
23,Cc1cc(C)c(C2C3=C(Nc4c2c(C)nn4-c2ccccn2)c2ccccc2C3=O)c(C)c1 (stereo not given),68.9% (active)
24,CCCCCN(C(=O)CCC(=O)OCC(=O)NC1CCC(C)CC1)c1c(N)n(CCCC)c(=O)[nH]c1=O (stereo not given),-3.8%
25,COc1ccc([N+](=O)[O-])cc1NC(=O)CC1SC(=Nc2cccc(C)c2C)N(/N=C(\C)c2ccc(C)cc2)C1=O (stereo not given),75.8% (active)
26,O=C1N(c2ccc(Cl)cc2)C(c2ccc(Cl)cc2)N2CCCN12 (stereo not given),21.3%
27,CCN1C(=O)[C@H]2[C@@H](c3ccc(C)cc3)N3C(=O)N(c4cccc(Br)c4)C(=O)[C@@]3(CC)[C@H]2C1=O,-1.3%
